Experimental data published in PubChem BioAssay (NCI).
About 83,000 compounds went through this panel and 20% of them were active in at least one assay; those are over-represented in the sample as a whole.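 A percent growth of 40 corresponds to 60% growth inhibition; 0 means no net growth; -100 means all cells died. Active threshold: below 10.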 Unmarked numbers belong to inactive results. Active and inactive are the calls of the source.

test system: NCI-H322M lung; test: NCI-60 one-dose screen, 48 h (100 = growth as untreated, 0 = no growth, -100 = all killed); conditions: 10 µM unless noted
Protocol: Growth inhibition of the NCI-H322M human Non-Small Cell Lung tumor cell line is measured as a screen for anti-cancer activity. Cells are grown in 96 well plates and exposed to the test compound for 48 hours. Compounds are tested at a single concentration, which is 10^-5 M for most compounds. The reported endpoint is percent growth (GI% or GIPRCNT), where numbers from 0 - 100% represent growth inhibition, and numbers from -100% - 0 represent cell death. For example, a value of 40 represents 60% growth inhibition. A value of 0 means no net growth occurred over the course of the experiment. A value of -40 indicates 40% of cells at the beginning of the experiment died by the end of the experiment. A value of -100 means all cells are dead at the end of the experiment.
NCI-60 Human Tumor Cell Lines Screen was performed using the standard one-dose NCI protocol, which is described in more detail at https://dtp.cancer.gov/discovery_development/nci-60/default.htm.
Compounds with GIPRCNT values below 10 were considered active. Activity score was based on GIPRCNT using the following formula: […]
Score is 0 for GIPRCNT values of 100 or above, 50 for GIPRCNT values of 0, and 100 for GIPRCNT values of -100.

SMILES	growth
COc1ccc2cc(-c3ccc(-c4ccc(C(=N)N)cc4)s3)ccc2c1	97.7%
CCCCN(CCCC)c1ccc(C(=N)c2ccc(N(CCCC)CCCC)cc2)cc1	11.9%
CCCCOc1ccc(/C=C2/SC(N3CCOCC3)=NC2=O)cc1OCC	94.3%
O=S1(=O)CCC(N(/N=C/c2ccco2)c2ccccc2)C1 (stereo not given)	102%
Cc1ccc(S(=O)(=O)C2=C3C(=C(c4ccccc4)c4ccccc43)CN(S(=O)(=O)c3ccc(C)cc3)C2)cc1	93.8%
NC1=NN(O)C2=CC([N+](=O)[O-])C=CC2=N1 (stereo not given)	113%
Cc1ccc(-c2nc(C#N)c(S(=O)(=O)n3nc(-c4ccccc4)cc3N)o2)cc1	97.3%
O=C(CSc1nc2ccccc2[nH]1)c1ccc(N2CCOCC2)cc1	99.5%
Cn1ncc2c(Sc3ccc(Cl)cc3)ncnc21	86.5%
O=C(NCCCNc1nccc(-n2ccc3cccnc32)n1)c1c(F)cccc1F	103%
O=c1[nH]c(-c2ccccc2)nc(CN2CCCCC2)c1O	136%
COc1ccc2c(c1)[nH]c(=O)c1c3cc(C)c(C)cc3cn21	-25.1% (active)
COc1ccc2[nH]c(=O)c(/C=N/Nc3nc(-c4ccccc4)cs3)c(O)c2c1	18.2%
CC(C)(C)c1[nH]nc2c1C(c1cc3ccccc3[nH]c1=O)Nc1cc(C(=O)Nc3ccc(Cl)cc3)ccc1N2 (stereo not given)	78.6%
CCC(=O)Oc1ccc(/C(=C(/C)Cc2cccc(OC)c2)c2ccc(OCCN(C)C)cc2)cc1	94.5%
COc1ccc(OC)c(/C=C2\Oc3cc(OCCCN4CCCC4)ccc3C2=O)c1	88.9%
COc1ccc(-c2ccc(-c3ccc(-c4ccc(C(=N)N)cc4)s3)s2)cc1OC	111%
COc1ccc(C2C=C(c3ccc(Cl)cc3)N=C3SC=C(C)N32)c(Br)c1 (stereo not given)	55.2%
COc1ccc(-c2nc3sccn3c2/C=C/C(=O)c2cc(F)cc(F)c2)cc1	123%
CSc1nc2c(c(=O)[nH]1)C(c1ccc(C)cc1)C=C(C(=O)O)N2 (stereo not given)	101%

SMILES	growth
O=[N+]([O-])c1ccc(OCCCOc2ccccc2)cc1	101%
COc1ccc(-c2c(N)n[nH]c2-c2cc3c(c(OC)c2OC)OCO3)cc1	100%
O=C1C(Cl)=C(Nc2ccccn2)C(=O)c2ccccc21	115%
C=C(C)[C@@H]1CC[C@]2(C(=O)N3CCNCC3)CC[C@]3(C)[C@H](CC[C@@H]4[C@@]5(C)C/C(=C/c6ccncc6)C(=O)C(C)(C)[C@@H]5CC[C@]43C)[C@@H]12	110%
CC(C)(C)n1cc(-c2ccnc(NCCCNS(=O)(=O)c3ccc(Br)cc3)c2)c(-c2cccc(O)c2)n1	30.9%
COc1ccc(-c2ccc(-c3ccc(C(=N)N)s3)s2)cc1Cl	96.8%
CN1C(=O)N(C)C2C1NN=c1s/c(=C\C=C\c3ccccc3)c(=O)n12 (stereo not given)	68.4%
CCN(CC)CCOc1ccc(Cl)c(C)c1	103%
COC(OC)c1ccccc1	103%
CCN(CC)CCC(CNc1ccnc2cc(Cl)ccc12)c1ccccc1 (stereo not given)	93.7%
Cn1ccc(=O)c(S(N)(=O)=O)c1	108%
COc1cc(Nc2ncccc2C(=O)NCc2cn(Cc3cccc(Oc4ccccc4)c3)nn2)cc(OC)c1	65.2%
COc1ccccc1CNCCCN1C(=O)c2ccc3c4c(ccc(c24)C1=O)C(=O)N(CCCNCCCCNCCCN)C3=O	-4.96% (active)
COc1ccc(-c2nc(SCCC(C)C)nc(Nc3ccc(F)c(Cl)c3)c2C#N)cc1	63.2%
O=C(NCc1cn(Cc2cccc(Oc3ccccc3)c2)nn1)c1cccnc1Nc1ccc(F)cc1	77.4%
COc1cccc(/C=C/C(=O)Nc2cc(OC)c3c(c2)OCO3)c1	102%
COc1ccc2c(c1)[nH]c(=O)c1c3cccc(F)c3cn21	52.4%
Cc1cc(C2(c3cc(C)c(O)cc3C)OS(=O)(=O)c3ccccc32)c(C)cc1O	101%
COc1cccc(-c2nc3sccn3c2-c2ccnc(NCCCNS(=O)(=O)c3ccc(C(F)(F)F)cc3)c2)c1	79.4%
COc1ccc(/C=C/c2c(C(C)=O)c(C)nc3ccccc23)cc1	99.3%
